Assay results reported in PubChem BioAssay AID1159580 (chemical genetic matrix, 2015).
About 2,000 (36%) of roughly 5,500 compounds were called active. About 18% were inconclusive and are not listed. Cut-off read from the data, not from the text of the source: active = normalized growth mostly below about 0.91 (no sharp cut-off); inconclusive = no clear call, values can overlap the other calls; inactive = mostly above about 0.92. The list shows a part of the results.

Experiment: chemical genetic growth profiling, strain panel (AID 1159580);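 note: tested at 20 µM; growth read once vehicle control cultures reached saturation at 30 °C; 1 = growth at the plate median or of vehicle wells; lower values mean less growth of the strain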
Details: S. cerevisiae deletion strains, growth OD

Measured: normalized growth

COc1ccc2c(=O)ccoc2c1
inactive: locus YAL013W, strain DEP1, active compounds read low 1.02 | locus YAL021C, strain ccr4, active compounds read low 1.02 | locus YAL026C, strain drs2, active compounds read low 1.02 | locus YAL030W, strain snc1, active compounds read low 1.01 | locus YBL061C, strain skt5, active compounds read low 1.01 | locus YBR009C, strain hhf1, active compounds read low 1.02 | locus YBR021W, strain FUR4, active compounds read low 0.979 | locus YBR023C, strain chs3, active compounds read low 1.02 | locus YBR171W, strain sec66, active compounds read low 1.04 | locus YBR229C, strain ROT2, active compounds read low 1.01 | locus YBR231C, strain swc5, active compounds read low 1.01 | locus YBR279W, strain paf1, active compounds read low 1.02 | locus YCL011C, strain gbp2, active compounds read low 1.02 | locus YCL016C, strain dcc1, active compounds read low 1.02 | locus YCL029C, strain bik1, active compounds read low 1.01 | locus YCL061C, strain MRC1, active compounds read low 1.02 | locus YCL069W, strain vba3, active compounds read low 1.02 | locus YCR088W, strain abp1, active compounds read low 1.03 | locus YDL005C, strain med2, active compounds read low 1.02 | locus YDL035C, strain GPR1, active compounds read low 1 | locus YDL040C, strain nat1, active compounds read low 1.02 | locus YDL074C, strain BRE1, active compounds read low 1.02 | locus YDL101C, strain DUN1, active compounds read low 1.02 | locus YDL134C, strain PPH21, active compounds read low 1.02 | locus YDL185W, strain tfp1, active compounds read low 1.01 | locus YDL192W, strain arf1, active compounds read low 1.01 | locus YDR001C, strain nth1, active compounds read low 1.02 | locus YDR069C, strain doa4, active compounds read low 1.02 | locus YDR101C, strain arx1, active compounds read low 0.995 | locus YDR137W, strain rgp1, active compounds read low 1.03 | locus YDR150W, strain NUM1, active compounds read low 1.03 | locus YDR159W, strain sac3, active compounds read low 1.04 | locus YDR162C, strain NBP2, active compounds read low 1.02 | locus YDR195W, strain ref2 1.08 | locus YDR297W, strain sur2, active compounds read low 1.02 | locus YDR318W, strain mcm21, active compounds read low 0.992 | locus YDR334W, strain swr1, active compounds read low 1.02 | locus YDR335W, strain msn5, active compounds read low 1.02 | locus YDR388W, active compounds read low 1.01 | locus YDR392W, strain spt3, active compounds read low 1.04 | locus YDR502C, strain sam2, active compounds read low 1.01 | locus YEL003W, strain gim4, active compounds read low 1.02 | locus YEL037C, strain rad23, active compounds read low 1.02 | locus YEL061C, strain CIN8 (second series), active compounds read low 1.02 | locus YEL061C, strain CIN8, active compounds read low 1.01 | locus YER015W, strain faa2, active compounds read low 1.03 | locus YER016W, strain bim1, active compounds read low 1.02 | locus YER110C, active compounds read low 1.01 | locus YER111C, strain swi4, active compounds read low 1.01 | locus YER155C, strain BEM2 (second series), active compounds read low 1 | locus YER155C, strain BEM2, active compounds read low 1.02 | locus YER167W, strain BCK2, active compounds read low 1.04 | locus YFR010W, strain ubp6, active compounds read low 1.03 | locus YGL078C, strain dbp3, active compounds read low 1.02 | locus YGL086W, strain mad1, active compounds read low 1.01 | locus YGL167C, strain pmr1, active compounds read low 1.03 | locus YGL173C, strain kem1, active compounds read low 1.02 | locus YGL227W, strain vid30, active compounds read low 1.03 | locus YGL240W, strain doc1, active compounds read low 1.02 | locus YGL248W, strain PDE1, active compounds read low 1.02 | locus YGL253W, strain hxk2, active compounds read low 1.02 | locus YGR078C, strain PAC10, active compounds read low 0.997 | locus YGR135W, strain pre9, active compounds read low 0.978 | locus YGR229C, strain SMI1, active compounds read low 1.04 | locus YGR252W, strain gcn5, active compounds read low 0.825 | locus YHR013C, strain ard1, active compounds read low 1.08 | locus YHR027C, strain rpn1, active compounds read low 1.03 | locus YHR030C, strain SLT2, active compounds read low 1.02 | locus YHR079C, strain IRE1 (second series), active compounds read low 0.998 | locus YHR094C, strain hxt1, active compounds read low 1.01 | locus YHR129C, strain ARP1, active compounds read low 1.01 | locus YHR142W, strain chs7, active compounds read low 1.03 | locus YHR200W, strain rpn10, active compounds read low 0.997 | locus YIL066C, strain RNR3, active compounds read low 1.01 | locus YIL073C, strain SPO22, active compounds read low 1.04 | locus YIL125W, strain kgd1, active compounds read low 1.02 | locus YIR030C, strain dcg1, active compounds read low 1.01 | locus YJL092W, strain hpr5, active compounds read low 1.02 | locus YJL095W, strain BCK1 (second series), active compounds read low 1.02 | locus YJL095W, strain BCK1, active compounds read low 0.991 | locus YJL115W, strain asf1, active compounds read low 1.01 | locus YJL129C, strain trk1, active compounds read low 1.06 | locus YJL134W, strain LCB3, active compounds read low 1.02 | locus YJL154C, strain vps35, active compounds read low 1.03 | locus YJL164C, strain tpk1, active compounds read low 1.03 | locus YJL166W, strain qcr8, active compounds read low 1.02 | locus YJL168C, strain set2, active compounds read low 1.01 | locus YJL187C, strain SWE1 (second series), active compounds read low 1.01 | locus YJL187C, strain SWE1, active compounds read low 1.02
